Inconclusive results are not listed. Active and inactive are the calls of the source. Calls come from the whole dose curve; as a rule, active = well fitted curve in the direction sought with a large enough effect; inconclusive = small, poorly fitted or top-dose-only effect, or another doubt; inactive = no such curve, though single readings can be large; an effect the other way counts as inactive or inconclusive.
Tests used:
[1] = Quantitative High-Throughput drug screen in 47 multiple myeloma cell lines against the NCATS MIPE library collection: JJN3_DSMZ cell viability assay (AID 1918966; note: nearly all actives have a fitted effect of over 50% in size)
How it was run: (§1)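 Inhibition of cell viability is measured here. Each line was plated at 500 cells per well, treated with MIPE 4.0 drugs, kept 48 hours at 37C, then assayed for ATP content by CellTiter-Glo luminescence.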

[2] = Quantitative High-Throughput drug screen in 47 multiple myeloma cell lines against the NCATS MIPE library collection: H1112_PLB cell viability assay (AID 1918967; note: nearly all actives have a fitted effect of over 30% in size)
How it was run: as §1

[3] = Quantitative High-Throughput drug screen in 47 multiple myeloma cell lines against the NCATS MIPE library collection: KMS27_JCRB cell viability assay (AID 1918970); settings: KMS27 myeloma cells, CellTiter-Glo ATP viability, 48 h; viability (% of DMSO): at 45.8 µM (top of the series); note: nearly all actives have a fitted effect of over 30% in size
How it was run: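 CellTiter-Glo luminescence after 48 h drug exposure at 37 °C; 500 cells/well, 1536-well format, pin-tool compound addition; DMSO = 100%, media-only = 0% viability.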

[4] = Quantitative High-Throughput drug screen in 47 multiple myeloma cell lines against the NCATS MIPE library collection: KMS12BM_JCRB cell viability assay (AID 1918971); note: nearly all actives have a fitted effect of over 35% in size
How it was run: (§2)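 Approved and investigational drugs from MIPE 4.0 were added by pin tool to 500 cells per well. After 48 hours at 37C, ATP-based CellTiter-Glo luminescence indicated remaining viability.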

[5] = Quantitative High-Throughput drug screen in 47 multiple myeloma cell lines against the NCATS MIPE library collection: KMS12PE_JCRB cell viability assay (AID 1918972); note: nearly all actives have a fitted effect of over 30% in size
How it was run: as §1

[6] = Quantitative High-Throughput drug screen in 47 multiple myeloma cell lines against the NCATS MIPE library collection: KMS26_JCRB cell viability assay (AID 1918975); note: nearly all actives have a fitted effect of over 45% in size
How it was run: as §2

[7] = Quantitative High-Throughput drug screen in 47 multiple myeloma cell lines against the NCATS MIPE library collection: NCIH929_DSMZ cell viability assay (AID 1918978); note: nearly all actives have a fitted effect of over 35% in size
How it was run: (§3)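 ATP-based luminescence (CellTiter-Glo, 5 min RT incubation) quantified surviving cells following two days' treatment with MIPE 4.0 agents at 37 °C, 5% CO2.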

[8] = Quantitative High-Throughput drug screen in 47 multiple myeloma cell lines against the NCATS MIPE library collection: OCIMY1_PLB cell viability assay (AID 1918979); note: nearly all actives have a fitted effect of over 35% in size
How it was run: as §3

[9] = Quantitative High-Throughput drug screen in 47 multiple myeloma cell lines against the NCATS MIPE library collection: MM1R_ATCC cell viability assay (AID 1918981); note: nearly all actives have a fitted effect of over 35% in size
How it was run: as §3

[10] = Quantitative High-Throughput drug screen in 47 multiple myeloma cell lines against the NCATS MIPE library collection: LP1_DSMZ cell viability assay (AID 1918982); note: nearly all actives have a fitted effect of over 35% in size
How it was run: as §3

[11] = Quantitative High-Throughput drug screen in 47 multiple myeloma cell lines against the NCATS MIPE library collection: KMS28PE_JCRB cell viability assay (AID 1918983); note: nearly all actives have a fitted effect of over 35% in size
How it was run: as §3

[12] = Quantitative High-Throughput drug screen in 47 multiple myeloma cell lines against the NCATS MIPE library collection: KMS34_JCRB cell viability assay (AID 1918985); note: nearly all actives have a fitted effect of over 40% in size
How it was run: as §3

[13] = Quantitative High-Throughput drug screen in 47 multiple myeloma cell lines against the NCATS MIPE library collection: Karpas25_ECACC cell viability assay (AID 1918968; note: nearly all actives have a fitted effect of over 35% in size)
How it was run: as §1

[14] = Quantitative High-Throughput drug screen in 47 multiple myeloma cell lines against the NCATS MIPE library collection: MOLP8_DSMZ cell viability assay (AID 1918977); note: nearly all actives have a fitted effect of over 45% in size
How it was run: as §3

[15] = Quantitative High-Throughput drug screen in 47 multiple myeloma cell lines against the NCATS MIPE library collection: KMS20_JCRB cell viability assay (AID 1918973); note: nearly all actives have a fitted effect of over 45% in size
How it was run: as §1

[16] = Quantitative High-Throughput drug screen in 47 multiple myeloma cell lines against the NCATS MIPE library collection: MM1S_ATCC cell viability assay (AID 1918980); note: nearly all actives have a fitted effect of over 45% in size
How it was run: as §3

[17] = Quantitative High-Throughput drug screen in 47 multiple myeloma cell lines against the NCATS MIPE library collection: L363_DSMZ cell viability assay (AID 1918984); settings: L363 myeloma viability, CellTiter-Glo ATP luminescence, 48 h; viability (% of control): at 45.8 µM (top of the series); note: nearly all actives have a fitted effect of over 40% in size
How it was run: as §3

[18] = Quantitative High-Throughput drug screen in 47 multiple myeloma cell lines against the NCATS MIPE library collection: KMS21BM_JCRB cell viability assay (AID 1918974); settings: ATP luminescence, 48 h; viability: at 45.8 µM (top of the series)
How it was run: as §1

[19] = Quantitative High-Throughput drug screen in 47 multiple myeloma cell lines against the NCATS MIPE library collection: MMM1_PLB cell viability assay (AID 1918976); note: nearly all actives have a fitted effect of over 35% in size
How it was run: as §3

[20] = Quantitative High-Throughput drug screen in 47 multiple myeloma cell lines against the NCATS MIPE library collection: INA6_PLB cell viability assay (AID 1918965; note: nearly all actives have a fitted effect of over 55% in size)
How it was run: as §1

Measured: Potency
Potency is the fitted concentration of half-maximal effect.

O=C(NCCCCN1CCOCC1)c1cc2ccccc2o1
inactive: [1] | [2] | [3] | [5] | [6] | [7] | [8] | [9] | [10] | [11] | [12]
active: [4] 0.0743 µM

O=c1[nH]c(=O)n([C@H]2C[C@@H](O)[C@@H](CO)O2)cc1I
inactive: [1] | [2] | [13] | [3] | [4] | [6] | [14] | [8] | [10] | [11]
active: [5] 1.48 µM | [9] 6.62 µM | [12] 2.09 µM

CC=C1C2C=C(C)CC1(N)c1ccc(=O)[nH]c1C2 (stereo not given)
inactive: [1] | [2] | [13] | [3] | [5] | [15] | [6] | [14] | [7] | [8] | [16] | [9] | [10] | [11] | [17]

CN(C)CCOc1ccc(-c2nc(-c3ccc4c(c3)CCC4=NO)c(-c3ccncc3)[nH]2)cc1
active: [1] 16.6 µM | [2] 23.5 µM | [13] 14.8 µM | [3] 6.62 µM | [4] 20.9 µM | [5] 10.5 µM | [18] 7.43 µM | [6] 18.7 µM | [14] 14.8 µM | [7] 16.6 µM | [8] 20.9 µM | [16] 18.7 µM | [9] 18.7 µM | [10] 20.9 µM | [11] 23.5 µM | [17] 6.62 µM | [12] 13.2 µM

CCCCCOC(=O)Nc1nc(=O)n([C@@H]2O[C@H](C)[C@@H](O)C2O)cc1F (stereo not given in full)
inactive: [1] | [2] | [3] | [4] | [5] | [15] | [6] | [19] | [14] | [8] | [10] | [11] | [17] | [12]
active: [13] 18.7 µM

CCC(=C(c1ccc(O)cc1)c1ccc(OCCNC)cc1)c1ccccc1
active: [1] 18.7 µM | [2] 23.5 µM | [13] 18.7 µM | [4] 29.6 µM | [5] 23.5 µM | [15] 5.9 µM | [6] 26.4 µM | [14] 26.4 µM | [7] 14.8 µM | [16] 20.9 µM | [9] 23.5 µM | [12] 26.4 µM

COc1cc(Nc2nc3ccccc3nc2NS(=O)(=O)c2ccc(NC(=O)c3ccc(C)c(OC)c3)cc2)cc(OC)c1
active: [20] 16.6 µM | [15] 23.5 µM | [6] 11.8 µM | [7] 14.8 µM | [16] 20.9 µM

CC(C)(CO)[C@@H](O)C(=O)NCCC(=O)O
inactive: [1] | [2] | [13] | [3] | [4] | [5] | [14] | [7] | [8] | [16] | [9] | [10]

Cc1ccc(C2=Nc3ccc(Cl)cc3OC2)cc1
inactive: [2] | [6] | [8] | [9] | [11]
active: [1] 5.26 µM | [13] 3.72 µM | [5] 4.18 µM | [19] 18.7 µM | [12] 6.62 µM

COc1cc2c(cc1OC)[C@@H]1Cc3ccc(OC)c(OC)c3CN1CC2
inactive: [2]
active: [1] 20.9 µM | [13] 16.6 µM | [4] 18.7 µM | [6] 4.69 µM | [19] 16.6 µM | [14] 7.43 µM | [16] 2.96 µM | [11] 20.9 µM

CCCCc1ccc(NS(=O)(=O)c2ccc(C)c(C(=O)N3CCN(c4cccc(C)c4C)CC3)c2)cc1
inactive: [3] | [17]
active: [1] 23.5 µM | [4] 20.9 µM | [6] 23.5 µM | [19] 18.7 µM | [16] 14.8 µM | [10] 23.5 µM | [11] 23.5 µM | [12] 18.7 µM

Cc1cc(OCCCS(C)(=O)=O)cc(C)c1-c1cccc(COc2ccc3c(c2)OC[C@H]3CC(=O)O)c1
inactive: [6] | [8] | [12]
active: [1] 11.8 µM | [2] 20.9 µM | [4] 13.2 µM | [5] 5.26 µM | [19] 14.8 µM | [9] 6.62 µM | [10] 16.6 µM | [11] 20.9 µM

CC1=C[C@@H]2[C@@H]([C@@H](O)C[C@@]3(C)[C@H]2C[C@@H](C)[C@]3(O)C(=O)CO)[C@@]2(C)Cc3cnn(-c4ccccc4)c3C=C12
inactive: [3]
active: [1] 23.5 µM | [13] 0.0083 µM | [4] 18.7 µM | [19] 20.9 µM | [8] 23.5 µM | [16] 0.0083 µM | [17] 0.0332 µM | [12] 23.5 µM
